Each molecule was assayed against Albumin (Bos taurus) (UniProt P02769) (assay: compounds binding labelled BSA control protein – biochemical, small-molecule microarray, Alexa647 label, 635/667 nm fluorescence, artefact control for SMM control protein annotation, profiling panel (AID 1118;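 also: score merges 667 nm emission intensity and signal-to-noise per printed compound spot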)). Settings: BSA-A647 binding, fluorescence 635 nm, higher = more signal.
Chain of Albumin (Bos taurus) (P02769 whole entry, looked up): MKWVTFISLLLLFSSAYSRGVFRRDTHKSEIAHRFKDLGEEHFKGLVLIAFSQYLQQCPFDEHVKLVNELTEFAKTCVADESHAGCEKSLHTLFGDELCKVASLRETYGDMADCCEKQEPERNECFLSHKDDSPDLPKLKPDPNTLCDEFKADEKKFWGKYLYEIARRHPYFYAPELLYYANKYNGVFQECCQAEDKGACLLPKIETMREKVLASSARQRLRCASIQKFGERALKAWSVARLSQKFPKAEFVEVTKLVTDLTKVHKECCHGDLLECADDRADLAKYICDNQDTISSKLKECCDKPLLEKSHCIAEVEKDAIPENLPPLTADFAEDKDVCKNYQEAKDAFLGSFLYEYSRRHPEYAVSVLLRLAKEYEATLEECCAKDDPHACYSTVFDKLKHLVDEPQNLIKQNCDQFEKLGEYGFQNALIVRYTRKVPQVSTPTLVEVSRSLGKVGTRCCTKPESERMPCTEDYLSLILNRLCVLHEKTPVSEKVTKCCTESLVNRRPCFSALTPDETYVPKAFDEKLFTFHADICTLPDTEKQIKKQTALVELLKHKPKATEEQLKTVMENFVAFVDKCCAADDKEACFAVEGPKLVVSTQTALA

Compound	composite z-score
O=C1OCCC/C=C\[C@H]2OC34C=CCN(Cn5nnc6ccccc65)C(=O)[C@H]3N(CCCCCO)C(=O)[C@@H]4C12 (stereo not given in full)	0.743
NCCCCCNC(=O)[C@H]1C[C@H]2C(=O)NCC(=O)N2[C@H]1c1cccc(OCCO)c1	0.0356
CN1C=C(C(=O)OCCS(C)(=O)=O)C(C(=O)OCCS(C)(=O)=O)=CC(CCCO)=CC1C1CC1 (stereo not given)	0.846
COCCOC(=O)N1C(=O)[C@@]2(c3cc(C#CC4=CCCCC4)ccc31)[C@H](C(=O)NC[C@H](O)c1ccccc1)[C@H]1C(=O)O[C@H](c3ccccc3)[C@H](c3ccccc3)N1[C@@H]2c1ccc(O)cc1	0.112
CCCCCCCCCCC(O)C1C=CC2C(=O)N(Cc3ccccc3)C(=O)C2N1n1cnnc1 (stereo not given)	0.834
Cc1ccccc1C(O)C1C=CC2C(=O)N(C)C(=O)C2N1N1CCCCC1 (stereo not given)	0.992
CC(=O)NCCCC[C@@H]1NC(=O)[C@@H]2C[C@H](C(=O)NCCCCCCNC(=O)CS)[C@H](c3ccc(O)cc3)N2C1=O	-0.0424
C=CCOC(=O)[C@H]1[C@@H]2C(=O)O[C@@H](c3ccccc3)[C@@H](c3ccccc3)N2[C@@H](c2ccc(OCCOC(=O)[C@@H]3C[C@@H]4C(=O)N5CCC[C@H]5C(=O)N4[C@@H]3c3ccc(O)cc3)cc2)[C@]12C(=O)Nc1ccccc12	-0.854
C=CCC(OC(C)=O)[C@@H]1[C@@H](N(Cc2ccc(-c3ccccc3)cc2)C(=O)Cc2ccc(OC)cc2)c2cc(OCCCO)ccc2N1C(=O)c1ccc2ccccc2n1 (stereo not given in full)	0.0184
COC(=O)C(CC#Cc1ccc2c(c1)[C@]1(C(=O)N2)[C@H](C(=O)NC[C@H](O)c2ccccc2)[C@H]2C(=O)O[C@H](c3ccccc3)[C@H](c3ccccc3)N2[C@@H]1c1ccc(OCCO)cc1)C(=O)OC	0.516
